# From PubChem BioAssay
# VACV Venus inh – vaccinia inhibition (Venus reporter); Vaccinia virus Venus reporter expression, fluorescence; Potency, µM (series often up to 36.5 µM), hits mostly inhibitors; 330,000 compounds, 0.46% hits; AID 720580; calls by dose curve; tested in A549 cells; further: nearly all actives have a fitted effect of over 30% in size
# HCMV inh – human cytomegalovirus inhibition. activity change, negative = inhibition, % at 57.5 µM. HFF cells, HCMV-luciferase reporter, 72 h; hits give low values. 410,000 compounds, 4.5% hits; in the data active means activity change below about -60%; inconclusive means no clear call, values can overlap the other calls; inactive means above about -39%
#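 Luciferase read-out from HCMV-luciferase-infected HFFs (MOI 1 PFU/cell) 72 h post infection at 37C; compounds added after 16 h cell attachment; activity normalized between buffer-only basal and Salinomycin (10uM) inhibitor controls.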
# FMDV antiviral – blocks foot and mouth disease virus. FMDV antiviral cell-based qHTS. Potency, µM (top dose mostly 57.9 µM), hits mostly inhibitors. 410,000 compounds, 1.2% hits; calls by dose curve; tested in HEK293T cells; further: read-out not given here; nearly all actives have a fitted effect of over 45% in size
# HCV inhibitor – blocks hepatitis C virus; Huh7.5.1 HCVcc-Cre infection, luciferase reporter, 44 h; AID 651820; 340,000 compounds, 3.4% hits; Potency, µM (highest dose often 41.8 µM), usual class: inhibitors; active means well fitted inhibition curve with a large enough effect; inconclusive means small, poorly fitted or top-dose-only effect, or another doubt; inactive means no such curve, though single readings can be large or run the other way
#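 Luciferase read-out (15 sec integration) after a 15 min room-temperature substrate step quantifies HCVcc-Cre infection. Cells, 1,000 per well, had compound added 4 h post-plating, then virus at ~0.5 moi, and were cultured 44 h.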
# Vaccinia mCherry – inhibitors of vaccinia virus infection (mCherry reporter signal); 310,000 compounds, 0.63% hits; Potency, µM (top dose mostly 36.5 µM), actives largely listed as inhibitors; AID 720579; Vaccinia virus mCherry reporter infection, fluorescence; calls by dose curve; tested in A549 cells; further: nearly all actives have a fitted effect of over 35% in size
# Numbers stand for hits; n = inactive; u = inconclusive; x = not tested or not shown; + = active, no number; ! = a repeat was not active; [ ] = another dose, or the depositor's remark. The list is not random: actives were taken first. Their share in the collection is about 7.3%.
SMILES,VACV Venus inh,HCMV inh,FMDV antiviral,HCV inhibitor,Vaccinia mCherry
C[n+]1ccc(/C=C/c2ccc3ccccc3c2)cc1,u,x,n,x,u
COc1cc(/C=N/NC(=O)Cc2ccccc2)ccc1Oc1ccc([N+](=O)[O-])cc1[N+](=O)[O-],x,-62,n,14µM,x
CN(Cc1ccc(OC(F)F)cc1)C(=O)c1cccc(S(=O)(=O)N2CCN(Cc3ccccc3)CC2)c1,n,-91.5,12.6µM,5.62µM,n
Cc1ccc(S(=O)(=O)N2CCCCC2)cc1NCC(=O)Nc1ccc(Br)cc1F,u,-85.8,u,x,u
CCn1c(-c2ccccc2F)nc2cc(NC(C)=O)cc(C(=O)N(C)Cc3cn(C)nc3C)c21,n,x,n,x,n
COc1ccc(-c2cn(-c3ccccc3)c3[n+]2CCS3)cc1,n,-99.8,u,u,n
CCC(C)NC(=O)Cn1c(=O)n(-c2ccc(OC)c(OC)c2)c(=O)c2ccccc21 (stereo unspecified),n,n,n,x,n
NC1(C(=O)O)CSSC1,u,-80,n,u,u
CN(C)S(=O)(=O)c1cccc(NC(=O)CNc2cccc(S(=O)(=O)N3CCCCC3)c2)c1,u,-80.9,n,x,u
CCCCNCCOCCOc1ccc(Cl)cc1Br,n,n,n,u,n
COc1ccc(OC)c2sc(NC(=O)c3ccc(Br)s3)nc12,11µM,n,n,n,u
O=C(Cn1cc(SCc2ccc(F)cc2)c2ccccc21)N1CCCCC1,n,n,n,x,n
COc1ccc2c(c1)c1ccc3c(c1n2C)C(=O)C=CC3=O,n,n,28µM,u,n
CN(C)c1ccc(NC(=O)Cn2c(SCc3ccc(F)cc3)nc3cccnc32)cc1,n,n,n,x,n
Cc1ccccc1NC(=S)NCc1cccs1,n,n,n,n,x
Cc1ccc(NC(=O)C2CCN(S(=O)(=O)c3ccc4c(c3)CCCC(=O)N4)CC2)c(Br)c1,n,+!,n,n,n
COc1cccc(CN(C)C(=O)c2ccc(OCC(=O)Nc3cccc(C(F)(F)F)c3)c(OC)c2)c1,u,-86,u,u,u
Cc1cc(SCn2nnc3ccccc3c2=O)nc2ccccc12,n,n,n,n,n
COc1ccc(OC)c(C2C(C(=O)N3CCCCC3)=C(C)Nc3nc4ccccc4n32)c1 (stereo unspecified),n,n,n,x,n
Cc1ccccc1C(=O)Nc1cccc(NC(=O)c2ccc(-c3ccc(Br)cc3)o2)c1,n,-96,u,u,x
Nc1cccc2c1C(=O)N(C(=O)/C=C/c1ccc(F)cc1)C2=O,u,n,39.8µM,n,u
CS(=O)(=O)c1ccc(CNC(=O)C2(C(F)(F)F)CC(CCCO)CCCO2)cc1 (stereo unspecified),u,-67,n,u,11µM
O=C(NC1CCN(Cc2ccc(Cl)cc2Cl)CC1)c1ccccc1,n,-81,u,u,n
Cc1ccc(NC(=O)c2sc3nc[nH]c(=O)c3c2C)cc1C,n[7.34 µM],n,n,x,n[7.34 µM]
CCOc1cccc(CC(=O)N2CCc3c([nH]c4ccccc34)C2c2ccc(C)cc2)c1OCC (stereo unspecified),n,n,n,x,n
SMILES,VACV Venus inh,HCMV inh,FMDV antiviral,HCV inhibitor,Vaccinia mCherry
O=c1c(NCCc2ccc(Cl)cc2)nccn1-c1ccccc1,n,n,n,x,n
Cc1ccc(-c2nc3ccccc3o2)cc1NC(=O)C(C)Oc1ccccc1 (stereo unspecified),n,x,x,x,n
O=C1OCCN1C(=O)[C@H]1[C@H](c2ccc([N+](=O)[O-])cc2)C(c2ccc(F)cc2)=NN1c1ccccc1,u,n,u,u,n
COc1ccccc1C(=O)Nc1c(C(=O)NC(C)(C)C)oc2ccccc12,n,-71,n,x,n
O=C([C@@H]1CC=C[C@@H]2CCN(C3CCCCC3)C(=O)[C@@H]21)N1CCOCC1,n,x,x,x,n
O=c1oc(-c2ccccc2)cc(Cl)c1Cl,n,-101,25µM,u,n
COc1cc(CNc2ccc(N3CCCCC3)cc2)ccc1OCC(=O)NC(C)(C)C,n,-86,u,10µM,u
Cc1cc(C)c(NS(=O)(=O)c2cccc3cccnc23)c(C)c1,n,n,n,n,n
CN1C(=O)NC(=O)/C(=C\C=C\c2ccccc2[N+](=O)[O-])C1=O,n,-99.0,u,u,n
O=C(NC1CCCC1)c1cccc(NC(=O)c2ccco2)c1,x,-107,n,n,x
COc1cccc(Nc2nc(-c3sc(NC(=O)CC(C)C)nc3C)cs2)c1,u,n,n,n,u
COc1cc(NC(=O)CC(c2ccc(C)cc2)N2Cc3ccccc3C2=O)cc(OC)c1 (stereo unspecified),n,n,n,x,n
Cc1ccc(C)c(Nc2nc(-c3ccncc3)nc3ccccc23)c1,x,n,u,11.2µM,x
COc1ccc(OCC(=O)Nc2ccc(S(=O)(=O)N3CCOCC3)cc2)cc1,n,n,n,n,n
CCc1ccc(NC(=O)c2cc(S(=O)(=O)N3CCCC3)c[nH]2)cc1,u,x,n,n,n
COc1ccccc1CNc1nc(=S)[nH]c2cc(OC)c(OC)cc12,x,n,n,n,x
COc1cc(CCC(C)=O)ccc1OC(=O)c1c(F)cccc1Cl,n[7.34 µM],n,n,11µM,n[7.34 µM]
CCOc1ccccc1NC(=O)c1nc2nc(C)cc(C(F)F)n2n1,n,u,n,x,n
COc1ccc(-c2cc(C(=O)Nc3ccn(Cc4ccc(C)cc4)n3)no2)cc1OC,n,n,n,x,n
COc1ccc(NC(=O)c2c(NCc3ccc(OC)c(OC)c3OC)sc3c2CCC3)c(OC)c1,n,n,u,x,n
CC(C)Oc1ccc(C(=O)NCC2Cc3cc(Cl)cc(-c4ncccn4)c3O2)cc1 (stereo unspecified),n,x,n,x,n
CNC(=O)COC(=O)c1ccc(NC(=O)CC#N)cc1,n,-101,n,n,n
CN(C)c1ccc(C(=O)N2CCCC(Cn3cc(C(=O)N4CCCC4)nn3)C2)cc1 (stereo unspecified),n,x,n,x,n
CC(=O)c1cccc(NC(=O)c2cc(-c3ccc(Cl)s3)nc3ccccc23)c1,n,n,n,x,n
Cc1sc2nc(SCc3ccc(C(=O)O)cc3)n(Cc3ccco3)c(=O)c2c1C,n,n,n,n,n
SMILES,VACV Venus inh,HCMV inh,FMDV antiviral,HCV inhibitor,Vaccinia mCherry
CCOc1ccccc1C(=O)Nc1cc2c(cc1N1CCOCC1)n(C)c(=O)n2C,n,-112,n,x,n
Cc1ccc(C(C)C)cc2c(C)ccc1-2,n,n,n,35µM,n
C#CC1(N2CCCCC2)CCCCC1,n,-62,n,x,n
Cc1ccc(-c2nnc3c4ccccc4c(C)nn23)cc1NC(=O)c1ccccc1Cl,n,n,n,x,n
Cc1ccc(-c2noc(CNC(=O)c3ccc(Br)o3)n2)cc1,n,n,n,x,n
COC(=O)C1CCN(C(=O)C2CCCCC2)CC1,x,n,n,5.01µM,x
